# Compound activity as filed in PubChem BioAssay.
# SARS 3CLpro inh – SARS-CoV 3CLpro protease inhibition; P0C6X7; AID 1706; inhibition, % at 6 µM; 290,000 tested, 0.14% active; recombinant SARS-CoV 3CLpro, quenched FRET peptide cleavage; in the data active = inhibition above about 12%
# BoNT F protease – BoNT F light chain protease inhibition; Multiplex microsphere protease cleavage assay, flow cytometry; inhibition, % at 10 µM; 360,000 tested, 0.22% active; in the data active = inhibition above about 35%, passing the limit was not always enough; inconclusive = no clear call, values can overlap the other calls
# Bead autofluor – counter-screen for toxin protease inhibitors: compound fluorescence; 360,000 tested, 3.1% active; fluorescence intensity (concentration not given with the values); AID 624483; compound autofluorescence counterscreen, microsphere flow cytometry; stronger effect = higher value; in the data active = fluorescence intensity above about 16000; inconclusive = no clear call, values can overlap the other calls
# BoNT A protease – BoNT A light chain protease inhibition | multiplex microsphere protease substrate cleavage, flow cytometry | inhibition, % at 10 µM | 360,000 tested, 0.17% active | AID 588499
# CCHF vOTU inh-1 – CCHFV vOTU protease inhibition; Pep-AMC fluorescence; inhibition, % at 11.5 µM; 370,000 tested, 0.55% active; AID 651958; in the data active = inhibition above about 30%
# Anthrax LF prot – anthrax lethal factor protease inhibition; inhibition, % at 10 µM; P15917; 360,000 tested, 0.12% active; multiplex microsphere protease cleavage assay, LF
# CCHF vOTU inh-2 – CCHFV vOTU protease inhibition, confirmation. shares compounds with CCHF vOTU inh-1. Recombinant CCHFV vOTU, Pep-AMC fluorescence. inhibition, % at 11.5 µM. 1,900 tested, 17% active. AID 686976; in the data active = inhibition above about 30%
# Hits are given with their value; - = inactive; ? = inconclusive; . = no result shown. Only some compounds are listed: those with a hit (about 3.9% of all), similar ones and a draw of the others. Cut-off read from the data, not from the text of the source, unless noted: active = inhibition above about 30%; inconclusive = no clear call, values can overlap the other calls; inactive = below that.
SMILES,SARS 3CLpro inh,BoNT F protease,Bead autofluor,BoNT A protease,CCHF vOTU inh-1,Anthrax LF prot,CCHF vOTU inh-2
CC(=O)NC(C)C(=O)N1CCCC1C(=O)N1CCCC1C(=O)NC(C)C(=O)NC1C(=O)NC(CC(C)C)C(=O)NC2CCCCNC(=O)CCC(C(=O)NC(Cc3ccc(O)cc3)C(=O)O)NC(=O)C3CCC(=O)OCC(NC(=O)C4CCCN4C(=O)C(Cc4c[nH]c5ccccc45)NC2=O)C(=O)NC(CC(=O)OC1C)C(=O)NC(Cc1c[nH]c2ccccc12)C(=O)N3 (centres undefined),.,.,.,.,-,.,.
COC(=O)[C@]12C[C@H](CC(=O)N3CCCCC3)C(=O)N(Cc3ccccc3)C1=C[C@H](COCc1ccccc1)O[C@@H]2C,.,.,.,.,-,.,.
COC(=O)c1ccc(Cn2ccc3ccc(-c4ccc5ccn(Cc6ccc(C(=O)OC)cc6)c5c4)cc32)cc1,.,.,.,.,-,.,.
Cc1ccc2cc(C(c3nnnn3CC3CCCO3)N3CCc4ccccc4C3)c(=O)[nH]c2c1 (centres undefined),-,-,22554,-,84,-,-
CN(C)CCCN1c2ccc([N+](=O)[O-])cc2CCc2cc([N+](=O)[O-])ccc21,.,-,-,-,35,-,-
COc1ccc(C(O)c2nc(-c3ccoc3)cs2)cc1 (centres undefined),.,-,-,-,30,-,-
Cn1ccnc1C(=O)O[C@@H]1CCC[C@@]2(C(=O)N(Cc3ccccc3)c3ccccc32)[C@H]1NC(=O)CCc1ccccc1,.,.,.,.,-,.,.
CN(C)c1cccc2c1c(NS(=O)(=O)c1cn(C)cn1)nn2C,-,-,-,-,52.0,-,50.3
Oc1c(Cl)cc(Cl)cc1/C=N/Nc1ncc(Br)cn1,-,-,-,-,-,-,.
CCCCOc1ccc(Cl)cc1CSc1n[nH]c(C)n1,-,-,-,-,-,-,.
COc1ccc(-c2c(Cc3ccccc3)nc(NC(=O)c3ccccc3F)n2C)cc1,.,.,.,.,-,.,.
CCC(C)n1c(SC(C)C#N)nc2ccccc2c1=O (centres undefined),-,-,-,-,-,-,.
O=C(CSc1nc(=O)n(CCCN2CCOCC2)c2c1CCC2)Nc1ccc(F)cc1F,.,.,.,.,32.3,.,-
O=C(O)CSc1cc(NS(=O)(=O)c2cccc([N+](=O)[O-])c2)c2ccccc2c1O,-,-,-,-,108,-,99
Cc1ccc(C2CCC3(CCC(=O)N3CCOC(=O)Nc3ccc(F)cc3)CC2)cc1 (centres undefined),.,.,.,.,-,.,.
Nn1c(SCC(=O)Nc2cccc3ccccc23)nnc1-c1cc(-c2ccc(Cl)cc2)n[nH]1,.,.,.,.,-,.,.
Cn1c(C(=O)Nc2ccc3c(c2)OCO3)cc2c(=O)n(C)c3ccccc3c21,-,-,-,-,-,-,.
CCCn1c(SCC(=O)Nc2nnc(CC)s2)nnc1-c1ccco1,-,?,-,-,-,-,.
CCN1CCN(C2=C(NS(=O)(=O)c3ccccc3)C(=O)c3ccccc3C2=O)CC1,-,-,-,-,46,-,-
Nc1ccccc1C(=O)N1CCc2ccccc21,-,?,-,-,49,-,-
CCCCNC(=S)NNC(=O)c1cc(-c2cccnc2)nc2ccccc12,-,-,-,-,35,-,-
Cc1ccc(Cn2cc(CN(C(C)(C)C)S(=O)(=O)c3ccccc3Br)nn2)cc1,.,.,.,.,-,.,.
CN1CCN(C2=C(Cl)C(=O)c3ccccc3C2=O)CC1,.,-,-,-,105.7,-,98.7
COc1cc(/C=N\Nc2nncn2N)ccc1OC(C)=O,-,?,-,-,90,-,-
CCOCCn1c(N2CCN(c3ccc(OC)cc3)CC2)nc2c1c(=O)n(C)c(=O)n2C,-,-,-,-,-,-,.
SMILES,SARS 3CLpro inh,BoNT F protease,Bead autofluor,BoNT A protease,CCHF vOTU inh-1,Anthrax LF prot,CCHF vOTU inh-2
NC1=C(Cl)C(=O)c2ccc(S(N)(=O)=O)cc2C1=O,.,-,-,-,103,-,99
CCc1cc2c(SCC(=O)c3ccccc3)ncnc2s1,-,-,-,-,-,-,.
CC1CCN(S(=O)(=O)c2cccc(-c3nnc(-c4cccnc4)o3)c2)CC1,-,-,-,-,-,-,.
COc1c(C)cccc1C(=O)NC(=S)Nc1ccccc1N1CCCC1,-,-,-,-,50,-,-
O=C(c1ccccc1I)N1CCC(Oc2cccnc2)CC1,.,.,.,.,-,.,.
COC(=O)C1=C(C)N(Cc2ccccc2C(F)(F)F)C(=NCc2ccc3c(c2)OCO3)NC1c1ccccc1 (centres undefined),.,.,.,.,-,.,.
CCOC(=O)c1[nH]c2ccccc2c1NC(=O)c1ccc2c(c1)OCO2,-,-,-,-,-,-,.
CC(C)NC(=O)N[C@H]1C[C@@H]2O[C@@H](CO)CC[C@@H]2O[C@@H]1CCc1ccc(-c2ccc(F)cc2)cc1,.,.,.,.,-,.,.
COc1ccc(CN2CCN(Cc3ccccc3C(F)(F)F)CC2)c(OC)c1,-,-,-,-,30,-,-
Cc1ccc(OCC(=O)NNC(=O)c2cc(S(=O)(=O)N(C)C)ccc2N2CCCC2)cc1,.,-,-,-,32.6,-,-
Cc1ccc(Nc2cc(-n3cccn3)ncn2)c(C)c1,-,-,-,-,63.9,-,-
Cn1nc(C(C)(C)C)cc1NC(=O)C1(C)CCN1C(=O)CC(c1ccccc1)c1ccccc1 (centres undefined),.,-,-,-,33,-,-
COc1ccc(CN(C)C(=O)[C@H]2O[C@@H](n3ccc(=O)[nH]c3=O)[C@H](O)[C@@H]2O)cc1OC,.,-,-,-,30,-,-
COC(=O)[C@]12C[C@H](CC(=O)N3CCOCC3)C(=O)N(Cc3ccc4c(c3)OCO4)C1=C[C@H](COCc1ccccc1)O[C@@H]2C,.,.,.,.,-,.,.
Cc1cccc(/C=N/NC(=O)C(C)Nc2cccc3ccccc23)n1 (centres undefined),-,-,-,-,114.9,-,-
Cc1ccc(S(=O)(=O)N2[C@@H](c3ccc(C(C)(C)C)cc3)C(C(=O)O)=CC[C@H]2c2cccs2)cc1,.,-,-,-,32.2,-,-
COC(=O)C[C@H]1CC[C@@H]2[C@H](COc3ccc(NC(=O)c4cnccn4)cc3C(=O)N2C)O1,.,.,.,.,-,.,.
CN1C(C(=O)Nc2cccc(O)c2)=CC(c2cccs2)=NS1(=O)=O,-,-,-,-,33,-,-
CCCCCCCCN1C(=O)[C@@H](CC(=O)N2CCCCC2)C[C@@]2(C(=O)OC)C1=C[C@H](C(C)C)O[C@@H]2C1CC1,.,.,.,.,32,.,-
